Assay results from ChEMBL document CHEMBL1961873, “Compounds: GSK PKIS; Assays: Nanosyn kinase panel” (2012).

What follows are compounds tested on Platelet-derived growth factor receptor alpha (Homo sapiens), P16234 [D842V]. Conditions: at 0.1 µM.
Chain of Platelet-derived growth factor receptor alpha (Homo sapiens), P16234 [D842V] (P16234 whole entry D842V): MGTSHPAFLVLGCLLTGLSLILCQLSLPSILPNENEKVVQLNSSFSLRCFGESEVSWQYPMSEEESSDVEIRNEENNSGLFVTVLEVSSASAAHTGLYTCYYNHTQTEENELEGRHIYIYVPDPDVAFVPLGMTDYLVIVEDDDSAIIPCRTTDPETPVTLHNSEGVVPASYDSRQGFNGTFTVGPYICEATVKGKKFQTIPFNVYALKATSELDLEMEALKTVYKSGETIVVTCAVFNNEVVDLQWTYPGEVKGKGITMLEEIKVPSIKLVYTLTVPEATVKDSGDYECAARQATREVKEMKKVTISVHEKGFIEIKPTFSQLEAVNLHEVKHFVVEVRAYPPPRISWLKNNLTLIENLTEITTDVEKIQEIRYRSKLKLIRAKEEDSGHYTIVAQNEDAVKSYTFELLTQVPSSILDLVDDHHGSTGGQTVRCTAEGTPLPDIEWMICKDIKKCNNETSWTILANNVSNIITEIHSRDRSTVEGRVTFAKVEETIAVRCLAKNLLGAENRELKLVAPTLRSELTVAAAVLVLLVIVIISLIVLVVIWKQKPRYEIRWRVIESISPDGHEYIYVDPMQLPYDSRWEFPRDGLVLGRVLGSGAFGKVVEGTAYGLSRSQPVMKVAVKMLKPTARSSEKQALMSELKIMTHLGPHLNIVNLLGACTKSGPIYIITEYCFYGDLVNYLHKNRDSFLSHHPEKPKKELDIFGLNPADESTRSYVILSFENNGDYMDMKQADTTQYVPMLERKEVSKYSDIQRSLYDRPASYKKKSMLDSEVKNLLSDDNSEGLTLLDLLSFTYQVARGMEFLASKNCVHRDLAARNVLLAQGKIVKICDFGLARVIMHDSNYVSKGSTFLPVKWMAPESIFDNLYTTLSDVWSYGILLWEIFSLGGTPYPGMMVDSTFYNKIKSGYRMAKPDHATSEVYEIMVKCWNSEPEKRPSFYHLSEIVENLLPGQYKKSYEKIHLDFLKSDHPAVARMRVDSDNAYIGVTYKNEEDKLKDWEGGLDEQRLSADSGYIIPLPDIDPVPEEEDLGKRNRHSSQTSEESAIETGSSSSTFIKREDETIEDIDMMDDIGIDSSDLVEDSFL

Compound | inhibition [%]
Cc1nnc(-c2ccc(C)c(-c3ccc(C(=O)NCc4ccc(Cl)cc4)cc3)c2)o1 | 3.25
Cc1ccc(C(=O)NC(C)C)cc1-c1ccc(C(=O)NCC2CC2)cc1 | 2.27
O=C(Nc1ccc(Oc2ccc3[nH]c(NC(=O)c4ccccc4)nc3c2)cc1)Nc1cc(C(F)(F)F)ccc1F | 1.94
COc1cc(C)c(N(C)C(=O)CN(C)C)cc1Nc1nc(Nc2cccc(F)c2C(N)=O)c2cc[nH]c2n1 | 0.9
CN(C)c1ccc2c(c1)/C(=C/Nc1ccc(S(N)(=O)=O)cc1)C(=O)N2 | 14.4
c1ccc(Oc2ccc(Nc3ncc(-c4ccccc4)o3)cc2)cc1 | 4.48
COc1cccc(-n2cnc3c(N/N=C/c4ccncc4)ncnc32)c1 | 4.61
Fc1ccc(-c2ncn(C3CCNCC3)c2-c2ccnc(Oc3ccc(Oc4ccccc4)cc3)n2)cc1 | 0.69
O=C(NCC1CC1)c1ccc(-c2cccc(C(=O)NC3CC3)c2)cc1 | -0.01
N#Cc1ccc(Oc2nccc(-c3c(-c4ccc(F)cc4)ncn3C3CCNCC3)n2)cc1 | 3.33
COc1ccc2cc(-c3c(-c4ccncc4)nc(-c4ccc(S(C)(=O)=O)cc4C)n3C)ccc2c1 | 2.7
C/C(Nc1ccc(S(N)(=O)=O)cc1)=C1/C(=O)Nc2ccccc21 | 4.56
Fc1ccc(-c2c(-c3ccncc3)nc3n2CCS3)cc1 | 1.59
C#Cc1cccc(Nc2ncnc3ccc(OCCCCNCCS(C)(=O)=O)cc23)c1 | 6.83
COc1ccc2ncn(-c3cc(O[C@H](C)c4ccccc4Cl)c(C(N)=O)s3)c2c1 | 2.8
Fc1ccc(-c2nc3n(c2-c2ccncc2)CCS3)cc1 | 4.17
CCS(=O)(=O)c1ccc(OC)c(Nc2ncc(-c3cccc(-c4ccccc4F)c3)o2)c1 | 6.19
Nc1nccc(-c2c(-c3ccc(F)cc3)ncn2C2CCC(O)CC2)n1 (configuration not stated) | 2.7

The compounds below were run on Platelet-derived growth factor receptor alpha (Homo sapiens), P16234 [D842V]. Conditions: at 1 µM.

Compound | inhibition [%]
CCC(=O)Nc1ccc(C)c(-c2ccc(C(=O)NCC3CC3)cc2)c1 | 3.14
CN(C)CCOc1ccc(-c2cc(-c3ccc4c(c3)CCC4=NO)c(-c3ccncc3)o2)cc1 | 2.8
c1ccc(-c2n[nH]cc2-c2ccnc(-c3ccc(OCCN4CCOCC4)cc3)c2)nc1 | 71
COc1cccc(/C=N/Nc2ncnc3c2cnn3-c2cccc(OC)c2)c1 | 7.96
NCc1ccc(-n2c(-c3nonc3N)nc3cnccc32)cc1 | 16.1
Cc1ccc(C(=O)NC2CCC2)cc1-c1ccc(C(=O)NCC2CC2)cc1 | 0.66
COc1cc(Nc2ncc3c(C)nc(-c4cccc(Oc5ccccc5)c4)n3n2)cc(OC)c1OC | 5.9
Fc1ccc(-c2ncn(C3CCNCC3)c2-c2ccnc(Oc3ccc(F)c(F)c3)n2)cc1 | 3.42
COC(=O)Nc1nc2ccc(Sc3ccc(NC(=O)Nc4cc(C(F)(F)F)ccc4F)cc3)cc2[nH]1 | 1.45
NC(=O)c1cc(-c2ccc(F)cc2)cc(-c2ccncc2)c1N | 12.2
CN(C)CCCNc1nccc(-c2c(-c3ccc(F)cc3)nn3cc(C(F)(F)F)ccc23)n1 | 4.77
CCc1nccc2c1nc(-c1nonc1N)n2CC | 9.06
COc1ccc(-c2ccc3c(NC(=O)C4CC4)n[nH]c3n2)cc1 | 5.35
O=C1Nc2ccc(I)cc2C1=Cc1cc(Br)c(O)c(Br)c1 | 3.36
O=C(Nc1n[nH]c2nc(-c3ccc(O)cc3)c(Br)cc12)C1CC1 | 55.5
CS(=O)(=O)CCNCc1cc(-c2cc3c(Nc4ccc(OCc5cccc(F)c5)c(Cl)c4)ncnc3s2)cs1 | 4.9
Cc1nnc(-c2ccc(C)c(-c3ccc(C(=O)NCc4ccc(Cl)cc4)cc3)c2)o1 | 2.53

Compound | inhibition [%]
Cc1ccc(C(=O)NC(C)C)cc1-c1ccc(C(=O)NCC2CC2)cc1 | 2.56
O=C(Nc1ccc(Oc2ccc3[nH]c(NC(=O)c4ccccc4)nc3c2)cc1)Nc1cc(C(F)(F)F)ccc1F | 8.54
COc1cc(C)c(N(C)C(=O)CN(C)C)cc1Nc1nc(Nc2cccc(F)c2C(N)=O)c2cc[nH]c2n1 | 0.89
CN(C)c1ccc2c(c1)/C(=C/Nc1ccc(S(N)(=O)=O)cc1)C(=O)N2 | 65.3
c1ccc(Oc2ccc(Nc3ncc(-c4ccccc4)o3)cc2)cc1 | 3.18
COc1cccc(-n2cnc3c(N/N=C/c4ccncc4)ncnc32)c1 | 45.6
Fc1ccc(-c2ncn(C3CCNCC3)c2-c2ccnc(Oc3ccc(Oc4ccccc4)cc3)n2)cc1 | 1.95
O=C(NCC1CC1)c1ccc(-c2cccc(C(=O)NC3CC3)c2)cc1 | -0.59
N#Cc1ccc(Oc2nccc(-c3c(-c4ccc(F)cc4)ncn3C3CCNCC3)n2)cc1 | 4.12
COc1ccc2cc(-c3c(-c4ccncc4)nc(-c4ccc(S(C)(=O)=O)cc4C)n3C)ccc2c1 | 12.3
C/C(Nc1ccc(S(N)(=O)=O)cc1)=C1/C(=O)Nc2ccccc21 | 33.6
Fc1ccc(-c2c(-c3ccncc3)nc3n2CCS3)cc1 | 3.82
C#Cc1cccc(Nc2ncnc3ccc(OCCCCNCCS(C)(=O)=O)cc23)c1 | 11.5
COc1ccc2ncn(-c3cc(O[C@H](C)c4ccccc4Cl)c(C(N)=O)s3)c2c1 | 11.8
Fc1ccc(-c2nc3n(c2-c2ccncc2)CCS3)cc1 | 3.44
CCS(=O)(=O)c1ccc(OC)c(Nc2ncc(-c3cccc(-c4ccccc4F)c3)o2)c1 | 32.1
Nc1nccc(-c2c(-c3ccc(F)cc3)ncn2C2CCC(O)CC2)n1 (configuration not stated) | 14.2
